High-throughput results deposited in PubChem BioAssay by several laboratories.
Beta apoptosis: inhibitors of cytokine-induced beta cell apoptosis, primary screen, luminescence | INS-1E cytokine-induced death, ATP luminescence, 48 h; percent of positive-control rescue, neutral wells zero | protection from apoptosis, % (concentration not given with the values) | 0.8% of 300,000 active | AID 435005, 2010;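 active = Every replicate reaches about 75%, or at least half do and their mean reaches it too, limit read from the data; inconclusive = At least half of replicates reach the limit but their mean does not; inactive = Under half of replicates reach the limit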;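 note: 0% = cytokine-treated negative control wells and 100% = positive control rescue; higher means more ATP so stronger rescue from cytokine killing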
697 NFkB inh: inhibitors of PMA/ionomycin-induced NF-kB reporter, 697 cells, primary screen, B-cell NF-kB inhibitor project, cell-based, luminescence, uHTS; 697 B-cell NF-kB luciferase reporter, 16 h; inhibition, % at 4 µM; 0.33% of 330,000 active; in the data active = inhibition above about 35%
Jurkat NFkB inh: inhibitors of induced NF-kB luciferase reporter, primary screen, TCR NF-kB activation inhibitor project, cell-based, luminescence, uHTS | Jurkat, PMA/ionomycin-induced NF-kB luciferase reporter | inhibition, % at 4 µM | 0.53% of 330,000 active; in the data active = inhibition above about 50%
Calb FLC: C. albicans growth inhibition with fluconazole, primary screen, CaCi-2 strain, Alamar Blue fluorescence; AID 1979, 2009; growth inhibition, % (no concentration beside the values); C. albicans CaCi-2 (fluconazole-resistant clinical isolate) + fluconazole, 48 h; 0.57% of 300,000 active;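 active = growth inhibition above about 58% in most replicates, limit read from the data, passing the limit was not always enough; inconclusive = exactly half the replicates above a set limit; inactive = most replicates below a set limit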;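 note: all wells also contain fluconazole at 8 µg/ml as a sub-toxic cotreatment; 0% = median of DMSO wells and 100% = median of geldanamycin control wells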
Shn3 3UTR inh: reduction of Shn3 3'UTR firefly luciferase signal, primary screen, Schnurri-3 inhibitor project, cell-based, Clone20 osteoblasts, set 2; Clone20 osteoblast Shn3 3'UTR firefly luciferase, 24 h; inhibition, % at 12.5 µM; 0.52% of 360,000 active; AID 588674, 2011;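 active = mean inhibition of at least 75% with every replicate also reaching 75%; inconclusive = mean inhibition at least 75% but some replicate below; inactive = mean inhibition below 75%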;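 note: 0% = median of neutral control wells and 100% = pilot-screen positive control compound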
Jurkat NFkB conf: PMA/ionomycin-induced NF-kB reporter inhibitors, Jurkat retest, confirmation, T-cell NF-kB inhibitor project, cell-based, luminescence, single concentration | shares compounds with Jurkat NFkB inh | Jurkat NF-kB luciferase, 16 h | inhibition, % at 4 µM | 27% of 2,700 active | AID 435020, 2010;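 active = inhibition reaching about 45% at 4 µM in either replicate, limit read from the data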;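 note: plate controls were PMA/ionomycin stimulated DMSO wells for no effect and unstimulated DMSO wells for full effect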
* hit, by the source's call; u = inconclusive; x = no result shown; ! = not active in a repeat. An excerpt weighted towards active compounds, which were near 2% of everything screened.

SMILES	Beta apoptosis	697 NFkB inh	Jurkat NFkB inh	Calb FLC	Shn3 3UTR inh	Jurkat NFkB conf
Cc1ccc(CNc2ccc3c(c2)nc(C)n3C)cc1	0	-201	-156	2	-45	-59
O=C(CCS(=O)(=O)c1cccc2nsnc12)N1CCN(Cc2ccc3c(c2)OCO3)CC1	-7	10	-4	-13	9	x
O=C(CSc1nnc(SCc2ccccc2)s1)N/N=C/C=C\c1ccco1	-6	2	-1	-1	-12	x
Cc1ccc(CNc2ccc3c(c2)ncn3C(C)(C)C)cc1	-2	-160	-161	8	-45	-22
COc1ccc(Cl)cc1NC(=O)C1CC(c2ccccc2Cl)=NO1 (stereo unspecified)	x	x	x	x	17	x
COc1ccc(-n2nc(C(=O)NCC(=O)Nc3cc(OC)c(OC)c(OC)c3)c3ccccc3c2=O)cc1OC	-5	31	57*	0	13	-8
Cc1ccc(C(=O)n2c3ccccc3c3ccccc32)cc1	17	-42	54*	3	16	15
COc1ccc(C(=O)C(C)OC(=O)COc2ccccc2)cc1 (stereo unspecified)	-6	23	1	x	7	x
COc1ccc(COC(=O)CCc2c[nH]c3ccccc23)cc1F	-4	-3	31	5	-9	x
N#CCCn1c(=O)n(CCC#N)c2ccccc21	-2	16	-10	1	3	x
Cc1ccc(CN2C(=O)C(C)Sc3ccc(C#N)cc32)cc1 (stereo unspecified)	x	x	x	x	3	x
COc1cc(SC)ccc1C(=O)Nc1ccccn1	4	-221	-166	-4	-57	-96
CCCC(=O)N1c2ccccc2C(N(C(C)=O)c2ccccc2)CC1C (stereo unspecified)	0	24	-3	-5	-2	x
Cc1cccc(C(=O)NCCc2ccccc2)c1	-1	-158	-101	-3	-36	x
CN1CCN(Cc2nc3ccccc3c(=O)n2Cc2nc(-c3ccc4ccccc4c3)cs2)CC1	-3	x	x	0	93*!	x
COc1cc(C2=NOC(C(=O)NCc3ccco3)C2)cc(OC)c1OC (stereo unspecified)	2	-9	66*	-2	2	6
O=c1c2ccccc2nc(-c2cccc(Cl)c2)n1O	5	24	5	u	23	x
COc1cccc(Oc2cnc(N)nc2-c2ccc(OC)cc2O)c1	3	-48	50*	11	-9	15
C=C(C)COc1ccc(-c2[nH]ncc2-c2ccc(OC)c(OC)c2)c(O)c1	24	-60	64*	-7	53	62*
COc1ccc(Cl)cc1NC(=O)c1cnc2sccn2c1=O	x	-31	-64	3	-8	x
Oc1ccccc1-c1cc(C(F)(F)C(F)F)nc(-c2ccccc2)n1	-4	16	15	-3	-13	x
CN(C)CCC1(c2ccccc2)CCN(C)C1=O (stereo unspecified)	x	x	x	x	0	x
CCOc1ccc(Nc2nc(N(C)c3ccccc3)nc(N)c2[N+](=O)[O-])cc1	2	-18	1	0	-3	x
CCOc1ccc(Cc2c(Cl)nc(SC)nc2N(C)C)cc1	23	-70	60*	5	7	27
CC1C/C(=C/c2ccncc2)C(=O)/C(=C/c2ccncc2)C1 (stereo unspecified)	112*	-128	96*	1	80	39
SMILES	Beta apoptosis	697 NFkB inh	Jurkat NFkB inh	Calb FLC	Shn3 3UTR inh	Jurkat NFkB conf
CCCCCCC(=O)N1C/C=C\C(c2ccc(OC)cc2)N(Cc2ccc(F)cc2)C(=O)C1 (stereo unspecified)	-4	-17	-2	-3	-4	x
O=C(Nc1cnc2sccn2c1=O)c1ccc(Cl)cc1Cl	-4	-176	-151	3	-28	-48
CCN(CC)c1ccc(-c2nn3c(-c4n[nH]c5c4CCC5)nnc3s2)cc1	42	-9	58*	-11	37	54*
COc1ccc(OCC(=O)N2CCc3ccccc32)c([N+](=O)[O-])c1	x	x	x	x	-11	x
N#C/C(=N\Nc1ccc(Cl)cc1)C(=N)N1CCCCC1	-4	-228	-200	-4	-55	-103
CCOC(=O)N/N=C/c1ccc(N(CC)CC)cc1O	x	-65	38	0	-55	x
